PGK inhibitor: T. brucei PGK inhibition. P07378. PGK/GAPDH coupled, Kinase-Glo luminescence, 60 min. Potency, µM (highest dose often 57.5 µM), inactives show at the top dose activity change, negative = inhibition, most hits filed as inhibitors. 380,000 compounds, 0.043% hits. AID 602233; note: nearly all actives have a fitted effect of over 60% in size
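Recombinant glycosomal PGK reaction used 1,3-bisphosphoglycerate generated in-well by GAPDH (100nM final) in 100mM TEA pH 7.6, 5mM MgCl2, 0.01% Tween-20. After 60 minutes at room temperature, ATP was read by Kinase-Glo Plus luminescence end-point.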
APE1 inh: blocks human APE1 abasic DNA cleavage. P27695. recombinant APE1, TAMRA/BHQ-2 abasic DNA cleavage fluorescence. Potency, µM (series often up to 65.8 µM), for the others: at the top dose activity change, negative = inhibition, hits mostly inhibitors. 350,000 compounds, 0.35% hits. AID 2517;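 note: plate controls were vehicle for no effect and reference inhibitor for full effect; nearly all actives have a fitted effect of over 55% in size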
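APE1 at 0.75 nM final was preincubated with compound 15 min at room temperature, then 50 nM double-stranded THF abasic-site substrate (5'-TAMRA/3'-BHQ-2) was added. Fluorescence (ex 525/em 598 nm) was read kinetically; third-minus-first read gave activity.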
RECQ1 inh-1: blocks DNA unwinding by human RECQ1. P46063. RECQ1 DNA unwinding, red fluorescence kinetic read. Potency, µM (highest dose often 57.3 µM), for the others: top-dose activity, negative = inhibition, actives largely listed as inhibitors. 240,000 compounds, 0.54% hits;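 note: plate controls were vehicle for no effect and no enzyme for full effect; nearly all actives have a fitted effect of over 30% in size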
Target sequence (P46063 whole entry, looked up): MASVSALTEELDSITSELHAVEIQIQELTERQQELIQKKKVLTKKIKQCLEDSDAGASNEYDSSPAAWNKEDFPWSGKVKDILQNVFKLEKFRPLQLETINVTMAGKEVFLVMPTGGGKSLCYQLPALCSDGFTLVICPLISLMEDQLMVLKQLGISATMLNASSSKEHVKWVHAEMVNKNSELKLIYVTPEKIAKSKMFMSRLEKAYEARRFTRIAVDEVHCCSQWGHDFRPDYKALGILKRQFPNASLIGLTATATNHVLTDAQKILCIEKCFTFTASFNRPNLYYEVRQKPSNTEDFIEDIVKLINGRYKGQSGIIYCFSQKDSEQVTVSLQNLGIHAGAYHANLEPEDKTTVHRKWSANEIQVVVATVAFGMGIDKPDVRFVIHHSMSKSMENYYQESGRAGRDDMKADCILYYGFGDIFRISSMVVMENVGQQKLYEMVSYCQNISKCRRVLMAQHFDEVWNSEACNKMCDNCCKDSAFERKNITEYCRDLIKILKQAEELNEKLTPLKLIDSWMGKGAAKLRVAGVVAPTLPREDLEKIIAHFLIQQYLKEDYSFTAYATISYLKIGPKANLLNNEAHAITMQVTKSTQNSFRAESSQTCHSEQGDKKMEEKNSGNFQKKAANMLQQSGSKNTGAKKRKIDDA
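50 nM RECQ1T1 preincubated 15 min with compound in Tris pH 8.0 buffer with MgCl2, DTT, Tween-20 and 2.5 ug/ml poly(dI-dC); started with 200 nM TAMRA/BHQ-2 forked duplex and 2 mM ATP. Unwinding read as fluorescence (525/598 nm), two reads 2 h apart.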
FEN1 inhibitor: inhibitors of human flap endonuclease 1. P39748. Recombinant FEN1 flap cleavage, fluorescence, 15 min. Potency, µM (titrated, usually from 114 µM), for inactives: at the top dose activity change, negative = inhibition, actives largely listed as inhibitors. 390,000 compounds, 0.35% hits; note: nearly all actives have a fitted effect of over 65% in size
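Potency values derive from four-parameter Hill fits of normalized qHTS data. The reaction used 10 nM FEN1 preincubated 15 min at room temperature with compound, then 50 nM DNA substrate, read at 0 and 15 min.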
BLM inh: Bloom syndrome helicase (human) inhibition; P54132; recombinant BLM DNA unwinding, fluorescence dequenching; Potency, µM (top dose mostly 56.1 µM), inactives show at the highest dose activity change, negative = inhibition, actives largely listed as inhibitors; 350,000 compounds, 0.2% hits; AID 2528;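 note: plate controls were vehicle for no effect and no enzyme for full effect; nearly all actives have a fitted effect of over 35% in size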
RECQ1 conf: confirmation of human RECQ1 helicase inhibitors. AID 2708. Potency, µM (titrated, usually from 229 µM), without a hit: top-dose activity change, negative = inhibition, hits mostly inhibitors. 610 compounds, 28% hits. RECQ1 helicase DNA unwinding, fluorescence. shares compounds with RECQ1 inh-1; note: nearly all actives have a fitted effect of over 45% in size
RECQ1 ADP FP: ADP displacement flagged in RECQ1 inhibitor counter-screen; ADP fluorescence polarization displacement counterscreen; Potency, µM (titrated, usually from 228 µM), for inactives: at the highest dose activity change, negative = inhibition, most hits filed as inhibitors; 530 compounds, 27% hits; shares compounds with RECQ1 inh-1; note: nearly all actives have a fitted effect of over 45% in size
RECQ1 inh-2: blocks human RECQ1 DNA unwinding; shares compounds with RECQ1 inh-1; recombinant RECQ1 DNA unwinding, red fluorescence; Potency, µM (doses to about 119 µM), inactives show top-dose activity, negative = inhibition, usual class: inhibitors; 1,100 compounds, 15% hits; AID 504841; note: nearly all actives have a fitted effect of over 50% in size
The depositor's hits bear a star; i = inactive; ? = inconclusive; . = no result shown; [ ] = remark or other dose. Only some compounds are listed: those with a hit (about 0.74% of all), similar ones and a draw of the others. Calls come from the whole dose curve; as a rule, active = well fitted curve in the direction sought with a large enough effect; inconclusive = small, poorly fitted or top-dose-only effect, or another doubt; inactive = no such curve, though single readings can be large; an effect the other way counts as inactive or inconclusive. Unless noted, % is set by controls: 0 for no effect and ±100 for the full control effect; potency is the fitted concentration of half-maximal effect.

SMILES | PGK inhibitor | APE1 inh | RECQ1 inh-1 | FEN1 inhibitor | BLM inh | RECQ1 inh-2 | others
COc1ccccc1/C=C/C=N/n1c(COc2ccccc2)n[nH]c1=S | 1.6% | -5.1% | -15.6% | -0.3% | -4.4% | .
N#CC1=C(SCC(=O)c2cc3ccccc3oc2=O)NC(=O)C(C#N)C12CCCC2 (stereo not given) | -6.5% | ? | ? | 1.2% | -16.0% | -8.1%
CCCN(CCC)S(=O)(=O)c1ccc(C(=O)Nc2ccc(OCC(=O)N3CCOCC3)cc2)cc1 | 5.6% | -3.2% | -4.1% | -16.4% | -8.2% | . | RECQ1 conf=4.5%;RECQ1 ADP FP=-2.0%
CC(C)Nc1nc(-c2ccccc2)nc(-n2ccnc2)n1 | 3.8% | -1.1% | i | -9.9% | -1.2% | .
OC(CNCc1cccc(Br)c1)c1ccccc1 (stereo not given) | 0.0% | 9.4% | i | 14.4% | -0.9% | .
Cc1cc(C)c(C(=O)N(C)CC2CCCN(CCc3ccccc3F)C2)o1 (stereo not given) | -11.9% | 14.2% | . | -4.2% | 1.9% | .
CC(=O)N(C)/C=C1\Sc2ccccc2C1=O | -7.0% | 0.4% | ? | -1.9% | -1.9% | -14.6%
CC(/C=C/c1ccco1)=N/NC(=O)c1ccc(C)nc1 | -8.7% | -3.7% | -2.3% | -1.7% | 0.1% | .
COc1ccccc1NC(=S)NC(=O)/C=C/c1ccco1 | -6.1% | ? | ? | -7.1% | -18.6% | ?
CCOC(=O)N1CCC(NC(=O)c2cccc3c2C(=O)N(c2ccc(OC)cc2)C3)CC1 | -9.0% | ? | 11.2µM* | -1.2% | ? | . | RECQ1 conf=14.1µM*;RECQ1 ADP FP=6.5%[91.9 µM]
CN(C)C(=O)CSc1ncnc2scc(-c3ccccc3)c12 | -9.5% | 7.7% | ? | -5.0% | 8.8% | -7.1%
COn1c(SCc2cccc(Cl)c2)nc2ccccc2c1=O | i | 10.9% | 7.08µM* | ? | -7.7% | -12.6% | RECQ1 conf=1.7%[114 µM];RECQ1 ADP FP=?
CC1(OC(=O)CCc2ccccc2)C(=O)C=C2C=C3CCCN3C=C2C1=O (stereo not given) | -3.5% | ? | ? | -10.4% | ? | .
CCOC(=O)c1c(/N=C/c2ccc(OC)cc2O)sc2c1CCN(C)C2 | 8.6% | 6.8% | ? | -23.3% | -6.4% | .
Cn1c(=O)n(C)c2cc3[nH]cnc3cc21 | 0.0% | 42.3% | . | 3.6% | -0.3% | .
CCCSc1nc(C)c2cc(C)cc(C)c2n1 | 2.2% | -2.8% | 2.9% | -1.1% | -0.8% | .
O=C(NC(Cc1ccccc1)C(=O)O)/C(=C/c1ccccc1)NC(=O)c1cccc(Br)c1 (stereo not given) | i | 3.7% | -3.0% | -1.7% | -9.0% | . | RECQ1 conf=10.5%;RECQ1 ADP FP=?
CCc1ccc2[nH]c(=O)c(CN(Cc3ccccc3)Cc3nnnn3Cc3ccco3)cc2c1 | -4.1% | ? | 31.6µM* | -19.7% | -29.5% | -16.5%
CC/C(=N\NC(=S)NC(C)C)c1ccc(OC)c(OC)c1 | 1.2% | -7.1% | 4.8% | -17.6% | -2.4% | .
Nc1nc(-c2ccco2)c(-c2ccco2)s1 | -4.5% | -10.0% | -14.6% | -6.9% | ? | .
O=c1[nH]c(CN2CCN(c3ccccc3O)CC2)nc2scc(-c3ccccc3Cl)c12 | -2.7% | -5.5% | i | -12.0% | -10.8% | .
COc1ccc(CNc2ncnc3cc(Cl)ccc23)cc1OC | -1.9% | -1.7% | -2.5% | 1.9% | -4.1% | .
CCc1oc(C(=O)O)cc1COC | -19.6% | ? | -13.3% | 1.1% | 3.1% | .

Assay outcomes deposited in PubChem by National Center for Advancing Translational Sciences (NCATS).
